24 compounds from PubChem BioAssay (NCATS) can be followed below.

Assay [1] can be described thus: Primary qHTS for inhibitors of nuclear receptor binding SET domain protein 2 (NSD2) in an RCH-ACV wild type WT cells (2C) (AID 1645877; further: nearly all actives have a fitted effect of over 70% in size; further: potency means the concentration at half of the fitted maximal effect). (In general: In qHTS, concentration-response curves come from the screen itself.)
The target of assay [2] is Rap guanine nucleotide exchange factor 3 (Homo sapiens) (UniProt O95398). Briefly: Confirmatory qHTS for agonist of cAMP-regulated guanine nucleotide exchange factor 3 (EPAC1) (AID 1645881).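 Further: EPAC1 catalysed release of BODIPY-GDP from Rap1B seen as fluorescence loss; nearly all actives have a fitted effect of over 75% in size.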
Rap guanine nucleotide exchange factor 3 (Homo sapiens), sequence (O95398 whole entry, looked up): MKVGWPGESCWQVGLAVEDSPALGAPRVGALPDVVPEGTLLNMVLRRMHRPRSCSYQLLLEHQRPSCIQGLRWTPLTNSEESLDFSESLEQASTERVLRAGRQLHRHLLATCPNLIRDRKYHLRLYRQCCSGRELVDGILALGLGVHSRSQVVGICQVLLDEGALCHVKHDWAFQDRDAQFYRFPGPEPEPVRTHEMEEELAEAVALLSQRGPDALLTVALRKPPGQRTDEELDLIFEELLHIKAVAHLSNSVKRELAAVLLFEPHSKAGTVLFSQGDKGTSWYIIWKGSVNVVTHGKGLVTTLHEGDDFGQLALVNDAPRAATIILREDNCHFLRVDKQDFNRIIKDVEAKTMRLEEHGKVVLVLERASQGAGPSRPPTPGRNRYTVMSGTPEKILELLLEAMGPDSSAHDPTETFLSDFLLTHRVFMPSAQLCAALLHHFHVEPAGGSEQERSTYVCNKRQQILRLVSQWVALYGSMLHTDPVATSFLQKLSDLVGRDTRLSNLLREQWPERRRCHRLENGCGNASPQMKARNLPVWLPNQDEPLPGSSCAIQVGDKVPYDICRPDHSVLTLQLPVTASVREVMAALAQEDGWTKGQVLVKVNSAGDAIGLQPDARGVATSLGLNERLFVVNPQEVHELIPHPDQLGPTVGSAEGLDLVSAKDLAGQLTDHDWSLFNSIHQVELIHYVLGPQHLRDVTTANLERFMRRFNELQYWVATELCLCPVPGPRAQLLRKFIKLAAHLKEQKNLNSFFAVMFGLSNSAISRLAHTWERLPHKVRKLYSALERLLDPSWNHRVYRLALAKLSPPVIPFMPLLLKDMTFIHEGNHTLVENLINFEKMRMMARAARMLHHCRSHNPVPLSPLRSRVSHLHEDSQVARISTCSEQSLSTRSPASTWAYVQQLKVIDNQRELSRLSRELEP
Assay [3] has as its target Rap guanine nucleotide exchange factor 4 (Homo sapiens) (UniProt Q8WZA2). In words: Confirmatory qHTS for agonist of cAMP-regulated guanine nucleotide exchange factor 4 (EPAC2) (AID 1645884).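 Further: nucleotide exchange releases bodipy-GDP from Rap1 and this lowers its fluorescence; nearly all actives have a fitted effect of over 65% in size.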
The target is the same in assay [4]. In words: Confirmatory qHTS for antagonist of cAMP-regulated guanine nucleotide exchange factor 4 (EPAC2) (AID 1645885). Further: nearly all actives have a fitted effect of over 25% in size. Further: potency means the concentration at half of the fitted maximal effect.
For assay [5], the target named is Glutathione peroxidase 1 (Homo sapiens) (UniProt P07203). Briefly: Primary qHTS Assay for Inhibitors of Recombinant Selenoprotein Glutathione Peroxidase 1 (GPX1) (AID 1845191). Further: nearly all actives have a fitted effect of over 65% in size. Further: potency means the concentration at half of the fitted maximal effect. The method, boiled down:
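GR-coupled readout: NADPH consumption tracked by fluorescence, ex 340/em 450 nm, at t=0 and after 15 min at RT. Final mix 10 nM GPX1, 1 mM GSH, 0.5 mM CHP, 0.5 mM NADPH, 100 nM GR, 0.01% BSA, following 30 min enzyme–compound preincubation.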

Assay [6] concerns the target Phospholipid hydroperoxide glutathione peroxidase GPX4 (Homo sapiens) (UniProt P36969). In words: Primary qHTS Assay for Inhibitors of Recombinant Selenoprotein Glutathione Peroxidase 4 (GPX4) (AID 1845192). Further: nearly all actives have a fitted effect of over 65% in size. Further: potency means the concentration at half of the fitted maximal effect. A digest of the protocol: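 Steps: GPX4 plus compound, 30 min RT; add GR/GSH/NADPH master mix; start with cumene hydroperoxide; read 340/450 nm fluorescence at 0 and 15 min. Finals were 200 nM GPX4, 1 mM GSH, 0.5 mM CHP, 0.5 mM NADPH, 100 nM GR.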

Assay [7] concerns the target Luciferin 4-monooxygenase (Photinus pyralis) (UniProt P08659). Briefly: Primary firefly luciferase (FLuc) qHTS assay for identification of artifact compounds. (AID 1845220). Further: nearly all actives have a fitted effect of over 60% in size. The settings on record: outcome: dose series up to 54.1 µM. A digest of the protocol:
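Enzymatic FLuc inhibition assay: compounds pre-exposed to luciferin/ATP (10 uM each) for 15 min, then purified P. pyralis enzyme at 10 nM added. Read-out: luminescence at 5 min.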

The subject of assay [8] is Nanoluciferase (engineered Oplophorus gracilirostris luciferase). Briefly: Primary Nanoluciferase (NLuc) qHTS assay for identification of artifact compounds. (AID 1845222).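 Further: NLuc secreted into diluted conditioned medium of S16 cells; series mostly up to about 54 µM.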 A digest of the protocol: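 S16 cell supernatant NLuc, 1:55; cpds qHTS; 15 min RT dark; Nano-Glo substrate 1:100, 5 min; luminescence; Hill fit of % inhibition.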
A short description of assay [9]: Primary redox qHTS assay for identification of artifact compounds. (AID 1845223). A digest of the protocol:
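Redox-cycling detection via DTT (250 uM final) oxidation coupled to Amplex Red (25 uM)/HRP (250 mU/mL) in HBSS. 15 min preincubation plus 30 min after DTT, room temperature. Ex/Em 525/598 nm; 4-parameter Hill fit against DMSO and 10 uM DA3003.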

Assay [10] in a line: Primary fluorescence-based thiol-reactive (MSTI) qHTS assay for identification of artifact compounds. (AID 1845221).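 Further: series mostly up to about 54 µM; thiol-reactive compounds lower the probe fluorescence signal; nearly all actives have a fitted effect of over 65% in size.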 A digest of the protocol: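 MSTI probe at 4 uM final in 2% DMSO/PBS pH 7.4; compounds, 1 h at room temperature in dark. Fluorescence Ex/Em 525/598 nm, normalised to Acetyl-MSTI and MSTI, fitted to 4-parameter Hill.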
For assay [11], the target named is Rap guanine nucleotide exchange factor 3 (Homo sapiens) (UniProt O95398). In words: Counterscreen qHTS for antagonist of cAMP-regulated guanine nucleotide exchange factor 3 (EPAC1) (AID 1645888).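 Further: fluorescence loss as bound BODIPY-GDP is released from Rap1B.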 The method, boiled down: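 Rap1B–BODIPY-GDP (250 nM) with 50 uM GDP; compounds pin-transferred to 9.74 nM–152 uM final (activator) or from 7.32 nM upwards (inhibitor). Fluorescence Ex/Em 480/540 nm read at 5 and 30 min, then after adding cAMP or buffer, at room temperature.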
(In general: A counterscreen serves to expose hits that act by an unwanted route or on another target.)

Assay [12] can be described thus: NCATS anti-infectives library activity on HEK293 viability as a counter-qHTS vs the C. elegans viability qHTS (AID 1745854). A digest of the protocol: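 CellTiter-Glo luminescence, read on a CCD imager, scored viability of HEK293 cells after 24 hr compound exposure at 37C. Library tested in several concentrations, 1:5 steps, up to 41.7 uM; digitonin served as control.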

Structures are written as SMILES. Where “and” joins values, the source holds several entries; their conditions need not be identical. Identical values can stand only once. Inconclusive results are not listed. Calls of active or inactive are those of the source. The call rests on the fitted dose curve; in most records, active means well fitted curve in the direction sought with a large enough effect; inconclusive means small, poorly fitted or top-dose-only effect, or another doubt; inactive means no such curve, though single readings can be large; an effect the other way counts as inactive or inconclusive.

Phospholipid hydroperoxide glutathione peroxidase GPX4 (Homo sapiens), sequence (P36969 whole entry, looked up): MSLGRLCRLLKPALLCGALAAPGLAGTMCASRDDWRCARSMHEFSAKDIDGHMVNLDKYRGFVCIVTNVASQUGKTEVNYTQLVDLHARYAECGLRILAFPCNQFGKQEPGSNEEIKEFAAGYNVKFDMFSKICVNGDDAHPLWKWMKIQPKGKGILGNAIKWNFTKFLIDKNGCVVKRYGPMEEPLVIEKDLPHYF
Glutathione peroxidase 1 (Homo sapiens), sequence (P07203 whole entry, looked up): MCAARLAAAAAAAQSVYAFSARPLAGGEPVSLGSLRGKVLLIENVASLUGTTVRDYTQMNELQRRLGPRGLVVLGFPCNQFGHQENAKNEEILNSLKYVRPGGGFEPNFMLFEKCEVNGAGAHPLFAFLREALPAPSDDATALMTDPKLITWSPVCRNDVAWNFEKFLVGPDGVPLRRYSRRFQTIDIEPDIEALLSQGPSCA
Rap guanine nucleotide exchange factor 4 (Homo sapiens), sequence (Q8WZA2 whole entry, looked up): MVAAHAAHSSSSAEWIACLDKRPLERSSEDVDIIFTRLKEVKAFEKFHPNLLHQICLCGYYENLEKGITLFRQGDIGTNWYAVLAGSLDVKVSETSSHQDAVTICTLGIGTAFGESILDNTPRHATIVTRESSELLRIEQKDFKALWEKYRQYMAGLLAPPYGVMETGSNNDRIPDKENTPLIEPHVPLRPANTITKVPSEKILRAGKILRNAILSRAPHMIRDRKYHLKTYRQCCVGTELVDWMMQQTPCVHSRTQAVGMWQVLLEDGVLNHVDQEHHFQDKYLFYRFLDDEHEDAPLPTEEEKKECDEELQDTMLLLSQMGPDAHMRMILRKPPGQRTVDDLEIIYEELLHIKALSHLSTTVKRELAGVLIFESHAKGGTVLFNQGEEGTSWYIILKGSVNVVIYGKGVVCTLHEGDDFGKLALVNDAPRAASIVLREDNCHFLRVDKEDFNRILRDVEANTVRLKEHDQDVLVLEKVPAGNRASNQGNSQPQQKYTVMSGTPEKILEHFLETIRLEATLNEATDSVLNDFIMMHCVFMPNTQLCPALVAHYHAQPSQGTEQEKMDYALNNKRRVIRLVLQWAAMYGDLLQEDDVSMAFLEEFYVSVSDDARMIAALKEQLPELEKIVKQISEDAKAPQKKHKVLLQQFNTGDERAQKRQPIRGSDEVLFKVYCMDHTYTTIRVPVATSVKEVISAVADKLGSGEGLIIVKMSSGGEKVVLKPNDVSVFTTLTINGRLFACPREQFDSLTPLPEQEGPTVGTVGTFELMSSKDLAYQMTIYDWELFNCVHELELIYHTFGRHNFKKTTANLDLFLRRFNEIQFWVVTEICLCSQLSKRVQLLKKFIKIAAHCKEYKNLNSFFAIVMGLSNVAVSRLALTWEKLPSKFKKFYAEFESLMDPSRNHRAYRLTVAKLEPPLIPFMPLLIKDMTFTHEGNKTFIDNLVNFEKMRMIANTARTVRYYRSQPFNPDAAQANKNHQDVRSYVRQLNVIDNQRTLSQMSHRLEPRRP

With `CN(C)CCCSc1ccccc1NC(=O)/C=C/c1ccccc1`, the Potency entry in assay [1] was “inactive”.
Regarding `COc1ccc2c(c1)N(C[C@H](C)CN(C)C)c1ccccc1S2`, the result in [2] and in assay [3] was inactive. Moreover, the Potency entry in assay [4], in assay [5] and in assay [6] was “inactive” throughout.
Regarding `CSc1nc2cc(Oc3cccc(Cl)c3Cl)c(Cl)cc2[nH]1`, the result in assay [2] and in [3] was inactive. Moreover, the Potency entry in assay [5] is “inactive”.
With `CCCCC(=O)O[C@H]1CC[C@H]2[C@@H]3CCc4cc(O)ccc4[C@H]3CC[C@]12C`, the compound was classed as inactive in assay [2] and in [3]. Moreover, the Potency result in assay [4], in assay [5] and in assay [6] was “inactive” throughout.
On to `CC(C)[C@@H](C)/C=C/[C@@H](C)[C@H]1CC[C@H]2/C(=C/C=C3\C[C@@H](O)CC[C@@H]3C)CCC[C@]12C`, for which the result in assay [2] and in assay [3] was inactive. In addition, the Potency result in assay [5] is “inactive”.
For `CC(=O)NCCCS(=O)(=O)O`, the Potency entry in assay [1], in assay [5] and in assay [6] was “inactive” each time.
Take `CC1CC(OC(=O)C(O)c2ccccc2)CC(C)(C)C1` (stereo not given): the call in assay [2], in assay [3], in [7], in [8] and in assay [9] was inactive. Also, the Potency entry in assay [5] is “inactive”.
As to `C[C@H]1O[C@@H](O[C@H]2[C@@H](O)C[C@H](O[C@H]3[C@@H](O)C[C@H](O[C@H]4CC[C@@]5(C)[C@H](CC[C@@H]6[C@@H]5C[C@@H](O)[C@]5(C)[C@@H](C7=CC(=O)OC7)CC[C@]65O)C4)O[C@@H]3C)O[C@@H]2C)C[C@H](O)[C@@H]1O`, the Potency in [1] is 51.5 nM (active) and 118 nM (active). Besides, the Potency entry in assay [5] and in [6] was “inactive” throughout. In addition, the compound was classed as inactive in [7], in assay [10], in assay [8] and in [9].
As to `CC(C)(C)c1ccc(CN2CCN(C(c3ccccc3)c3ccc(Cl)cc3)CC2)cc1` (stereo not given), the Potency result in assay [1], in assay [5] and in assay [6] was “inactive” each time. Further, the result in assay [7], in [10], in [8] and in assay [9] was inactive.
In the case of `C=CC[N+]1([C@H]2C[C@H]3[C@@H]4CC[C@H]5C[C@H](O)[C@@H](N6CCOCC6)C[C@]5(C)[C@H]4CC[C@]3(C)[C@H]2OC(C)=O)CCCC1`, the Potency result in assay [1], in assay [5] and in assay [6] was “inactive” in each case.
Consider `COc1cc(NCCCC(C)N)c2ncccc2c1` (stereo not given), for which the compound was classed as inactive in [2], in assay [3] and in assay [11]. In [4], the Potency entry is “inactive”.
As to `C=CC(C)(O)CC/C=C(\C)CCC=C(C)C` (stereo not given), the compound was classed as inactive in assay [2] and in [3]. Besides, the Potency in assay [4] was 44.1 µM (active).
As for `CO[C@H]1C[C@@H]2CC[C@@H](C)[C@@](O)(O2)C(=O)C(=O)N2CCCC[C@H]2C(=O)O[C@H]([C@H](C)C[C@@H]2CC[C@@H](OC(=O)C(C)(CO)CO)[C@H](OC)C2)CC(=O)[C@H](C)/C=C(\C)[C@@H](O)[C@@H](OC)C(=O)[C@H](C)C[C@H](C)/C=C/C=C/C=C/1C`, in assay [1], the Potency is 574 nM (active). Besides, the Potency result in [5] and in assay [6] was “inactive” throughout. Also, the result in [7], in assay [10], in [8] and in assay [9] was inactive.
On to `NC[C@H]1O[C@H](O[C@H]2[C@H](O)[C@@H](O[C@H]3O[C@H](CO)[C@@H](O)[C@H](N)[C@H]3O)[C@H](N)C[C@@H]2N)[C@H](N)C[C@@H]1O`, for which the Potency result in assay [1], in [5] and in assay [6] was “inactive” each time.
`CCC[C@@H]1C[C@@H](C(=O)N[C@@H]([C@H]2O[C@H](SC)[C@H](O)[C@@H](O)[C@H]2O)[C@H](C)Cl)N(C)C1`: the Potency result in assay [1], in [5] and in assay [6] was “inactive” in each case.
As for `O=C(O)CCC(=O)c1ccc(-c2ccccc2)cc1`, the Potency result in assay [1], in assay [5] and in assay [6] was “inactive” each time.
As for `C=C1[C@H](CO)[C@@H](O)C[C@@H]1n1cnc2c(=O)[nH]c(N)nc21`, the Potency result in assay [1], in assay [5] and in assay [6] was “inactive” in each case. Also, the outcome in assay [12], in [7], in assay [10], in assay [8] and in assay [9] was inactive.
Regarding `N[C@@H](Cc1cc(I)c(Oc2ccc(O)c(I)c2)c(I)c1)C(=O)O`, the Potency entry in assay [1] and in assay [5] was “inactive” each time. Also, the outcome in assay [7], in assay [10], in assay [8] and in assay [9] was inactive.
In the case of `O=C(NNCS(=O)(=O)O)c1ccncc1`, the result in [2] and in [3] was inactive. Moreover, the Potency result in assay [4] is “inactive”. In addition, in assay [5], the Potency is 5.7 µM (active).
With `NC(=O)Oc1ccc(Cc2ccccc2)cc1`, the call in assay [2] and in assay [3] was inactive. The Potency entry in assay [4] is “inactive”.
On to `COc1cc(C)c(/C=C/C(C)=C/C=C/C(C)=C/C(=O)O)c(C)c1C`, for which, in [1], the Potency was 18600 nM (active). The Potency entry in assay [5] was “inactive”.
Turning to `CCOC(=O)Oc1c(OC)cc(C(=O)O[C@@H]2C[C@@H]3CN4CCc5c([nH]c6cc(OC)ccc56)[C@H]4C[C@@H]3[C@H](C(=O)OC)[C@H]2OC)cc1OC`, the call in [2] and in [3] was inactive. For the same compound, the Potency entry in [5] is “inactive”. Further, in assay [6], the Potency was 15.8 µM (active).
For `CC[C@H]1OC(=O)[C@H](C)[C@@H](O[C@H]2C[C@@](C)(OC)[C@@H](O)[C@H](C)O2)[C@H](C)[C@@H](O[C@@H]2O[C@H](C)C[C@H](N(C)C)[C@H]2O)[C@](C)(O)C[C@@H](C)CN(C)[C@H](C)[C@@H](O)[C@]1(C)O`, the Potency result in assay [1], in assay [5] and in [6] was “inactive” each time. Also, the compound was called inactive in assay [12].
`O=C(O)c1cc(N=Nc2ccc(O)c(C(=O)O)c2)ccc1O`: the call in assay [2] and in [3] was inactive. Further, in assay [5], the Potency entry was “inactive”.
